Reference: PubChem BioAssay (Tox21)
Unmarked numbers belong to inactive results. Inconclusive results are not listed. Entries that show only a call come without a potency. The source made the active and inactive calls. Unless noted, the call rests on the fitted dose curve.

Assays:
[1] = Nuclear factor erythroid 2-related factor 2/antioxidant responsive element (Nrf2/ARE) small molecule agonists: qHTS cell viability counter screen in human keratinocytes (AID 1919968; active means well fitted curve in the direction sought with a large enough effect in the repeat runs; an effect the other way counts as inactive or inconclusive; further: nearly all actives have a fitted effect of over 55% in size; further: potency means the concentration at half of the fitted maximal effect)
Outline: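 HaCaT ARE reporter line, 1,500 cells/well; 5 h settle, 37 C/5% CO2; cpd in DMSO pinned; 23 h exposure; CellTiter-Fluor, 1 h; fluorescence.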

[2] = target: Gonadotropin-releasing hormone receptor (Homo sapiens) (UniProt P30968); assay: Human gonadotropin-releasing hormone receptor (GnRHR) small molecule agonists, calcium flux assay in GnRHR-HEK293 cells (AID 1920063); further: nearly all actives have a fitted effect of over 35% in size
Sequence of Gonadotropin-releasing hormone receptor (Homo sapiens) (P30968 whole entry, looked up): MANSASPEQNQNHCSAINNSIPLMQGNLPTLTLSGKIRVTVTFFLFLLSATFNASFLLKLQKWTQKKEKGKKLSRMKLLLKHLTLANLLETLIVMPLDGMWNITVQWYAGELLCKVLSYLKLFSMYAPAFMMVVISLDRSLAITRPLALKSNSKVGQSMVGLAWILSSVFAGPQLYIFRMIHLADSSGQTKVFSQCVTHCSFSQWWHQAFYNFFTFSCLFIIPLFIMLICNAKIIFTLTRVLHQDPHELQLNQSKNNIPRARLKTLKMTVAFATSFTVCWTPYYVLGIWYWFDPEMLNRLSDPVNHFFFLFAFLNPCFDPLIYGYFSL
Outline: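 GnRHR-HEK293, 1500 cells/well, 18 h 37 C/5% CO2; Ca dye 1 h 37 C; cpd pinned (DMSO), agonist mode; kinetic FL 480/540, 3 min, 1 s reads; 15 conc, n=3.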

[3] = target: KiSS-1 receptor (Homo sapiens) (UniProt Q969F8); assay: Human kisspeptin (KISS1R) small molecule agonists, calcium flux assay in KISS1R-HEK293 cells (AID 1920064; active means well fitted curve in the direction sought with a large enough effect in the repeat runs; an effect the other way counts as inactive or inconclusive)
Sequence of KiSS-1 receptor (Homo sapiens) (Q969F8 whole entry, looked up): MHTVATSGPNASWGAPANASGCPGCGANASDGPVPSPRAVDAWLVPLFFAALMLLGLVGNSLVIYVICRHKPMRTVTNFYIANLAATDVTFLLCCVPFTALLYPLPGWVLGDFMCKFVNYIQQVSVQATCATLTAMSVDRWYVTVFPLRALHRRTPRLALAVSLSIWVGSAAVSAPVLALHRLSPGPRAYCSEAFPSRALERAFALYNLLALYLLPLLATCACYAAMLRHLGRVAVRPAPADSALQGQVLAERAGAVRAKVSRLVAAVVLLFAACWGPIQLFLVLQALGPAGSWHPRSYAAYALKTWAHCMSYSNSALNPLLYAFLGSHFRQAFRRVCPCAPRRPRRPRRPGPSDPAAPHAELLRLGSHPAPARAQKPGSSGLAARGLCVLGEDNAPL
Outline: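 Stable human KISS1R HEK293 line; 18 h plating, 37 C/5% CO2; calcium dye 1 h 37 C; compound pin transfer; kinetic fluorescence Ex/Em 480/540, 3 min.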

[4] = G protein-coupled receptor (GPCR) small molecule agonists, calcium flux assay: HEK293 wild type cell line counter screen (AID 1920065)
Outline: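 Kinetic fluorescence at Ex/Em 480/540, recorded every second over 3 min, served as the read-out after compound addition. Each compound was tested at 15 concentrations in triplicate on cells pre-loaded with calcium dye for 1 h.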

[5] = p53 small molecule agonists, cell-based qHTS assay with human liver microsomes (AID 1963577)
Outline: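 p53RE-bla cells, 4,000/well, compound added after 5 h, with human liver microsomes 0.5 mg/mL and NADPH 0.5 mg/mL final; 16 h at 37 C, then LiveBLAzer 2 h RT, fluorescence.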

[6] = p53 small molecule agonists, cell-based qHTS assay with rat liver microsomes (AID 1963578)
Outline: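 p53RE-bla cells, 4,000/well, pre-incubated 5 h, then given compounds plus rat liver microsomes (0.5 mg/mL final) and NADPH (0.5 mg/mL final). Incubation 16 h at 37 C; beta-lactamase reporter read by LiveBLAzer fluorescence after 2 h at room temperature.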

[7] = p53 small molecule agonists, cell-based qHTS assay with human liver microsomes: qHTS cell viability counter screen (AID 1963579); further: nearly all actives have a fitted effect of over 45% in size; further: potency means the concentration at half of the fitted maximal effect
Outline: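 p53RE-bla cells, 4,000/well, dosed 5 hours after plating, with human liver microsomes (0.5 mg/mL final) plus NADPH (0.5 mg/mL final), 16 hours at 37 C. Viability read as CellTiter-Glo luminescence after 30 min at room temperature.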

[8] = p53 small molecule agonists, cell-based qHTS assay with rat liver microsomes: qHTS cell viability counter screen (AID 1963580); further: nearly all actives have a fitted effect of over 45% in size; further: potency means the concentration at half of the fitted maximal effect
Outline: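 In HCT-116 cells carrying a p53 response element-bla reporter, compounds were metabolically activated in situ by rat liver microsomes with NADPH over 16 h. Cell ATP content then served as the cytotoxicity measure.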

[9] = p53 small molecule agonists, cell-based qHTS assay: qHTS cell viability counter screen (AID 1963581); further: nearly all actives have a fitted effect of over 45% in size; further: potency means the concentration at half of the fitted maximal effect
Outline: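 HCT-116 p53RE-bla cells, 4,000/well, plated 5 h before compound pin transfer; 16 h at 37 C; bla substrate 2 h RT; then CellTiter-Glo, 30 min RT, luminescence.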

[10] = target: 5-hydroxytryptamine receptor 2A (Homo sapiens) (UniProt P28223); assay: 5-hydroxytryptamine receptor 2A (HTR2A) small molecule antagonists, cell-based qHTS assay (AID 1963586); further: nearly all actives have a fitted effect of over 45% in size
Sequence of 5-hydroxytryptamine receptor 2A (Homo sapiens) (P28223 whole entry, looked up): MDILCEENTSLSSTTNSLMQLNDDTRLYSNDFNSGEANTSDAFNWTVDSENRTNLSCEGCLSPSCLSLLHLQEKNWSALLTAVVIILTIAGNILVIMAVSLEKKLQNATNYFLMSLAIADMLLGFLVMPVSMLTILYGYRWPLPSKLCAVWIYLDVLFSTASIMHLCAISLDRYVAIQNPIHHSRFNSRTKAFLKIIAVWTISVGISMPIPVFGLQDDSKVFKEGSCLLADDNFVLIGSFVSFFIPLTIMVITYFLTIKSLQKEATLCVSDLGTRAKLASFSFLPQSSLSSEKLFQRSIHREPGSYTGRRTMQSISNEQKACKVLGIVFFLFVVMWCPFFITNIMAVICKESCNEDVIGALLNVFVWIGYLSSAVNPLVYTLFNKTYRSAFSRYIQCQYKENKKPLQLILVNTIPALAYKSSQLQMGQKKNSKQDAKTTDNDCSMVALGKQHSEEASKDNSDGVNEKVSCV
Outline: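 Antagonist-mode intracellular calcium assay: DOI (4 nM) added after 5 min compound pre-incubation at room temperature to dye-loaded HTR2A-CHO cells. Fluorescence followed for 3 min, sampled every second.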

[11] = target: 5-hydroxytryptamine receptor 2A (Homo sapiens) (UniProt P28223); assay: 5-hydroxytryptamine receptor 2A (HTR2A) small molecule agonists, cell-based qHTS assay (AID 1963587); further: nearly all actives have a fitted effect of over 30% in size
Outline: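 HTR2A-CHO cells, plated 18 h at 37 C/5% CO2, dye-loaded 1 h at 37 C; compounds in DMSO added by pin tool (agonist mode). Intracellular calcium flux read as kinetic fluorescence on FDSS over 2 min at 1 s intervals.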

[12] = target: Muscarinic acetylcholine receptor M1 (Homo sapiens) (UniProt P11229); assay: Cholinergic receptor muscarinic 1 (CHRM1) small molecule antagonists, cell-based qHTS assay (AID 1963588); further: nearly all actives have a fitted effect of over 40% in size; further: potency means the concentration at half of the fitted maximal effect
Sequence of Muscarinic acetylcholine receptor M1 (Homo sapiens) (P11229 whole entry, looked up): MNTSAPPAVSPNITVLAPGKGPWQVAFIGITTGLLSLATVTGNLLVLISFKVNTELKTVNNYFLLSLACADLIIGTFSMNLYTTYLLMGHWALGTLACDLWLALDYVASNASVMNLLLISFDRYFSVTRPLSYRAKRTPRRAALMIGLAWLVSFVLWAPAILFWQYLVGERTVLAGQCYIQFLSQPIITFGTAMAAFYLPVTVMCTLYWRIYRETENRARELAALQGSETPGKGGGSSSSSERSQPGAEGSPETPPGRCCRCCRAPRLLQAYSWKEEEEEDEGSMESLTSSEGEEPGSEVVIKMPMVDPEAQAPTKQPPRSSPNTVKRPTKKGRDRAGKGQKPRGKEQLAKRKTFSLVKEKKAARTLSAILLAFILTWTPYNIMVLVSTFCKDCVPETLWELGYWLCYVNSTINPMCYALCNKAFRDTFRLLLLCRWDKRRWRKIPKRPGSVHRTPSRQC
Outline: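 CHRM1-CHO calcium-flux assay, antagonist mode. Cells were seeded 18 h, dye-loaded 1 h at 37 C and given compound for 5 min at RT, then acetylcholine was added at 50nM. FDSS fluorescence was read 3 min; 15 concentrations, three runs.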

[13] = target: Muscarinic acetylcholine receptor M1 (Homo sapiens) (UniProt P11229); assay: Cholinergic receptor muscarinic 1 (CHRM1) small molecule agonists, cell-based qHTS assay (AID 1963589); further: nearly all actives have a fitted effect of over 35% in size
Outline: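 Human M1 in stable CHO line; 18 h plating, 1 h dye load 37 C; cpd added (agonist mode); Ca2+ fluorescence kinetic read, 1 s intervals; 15 conc, 3 runs.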

[14] = cAMP Responsive Elements (CRE) small molecule agonists, cell-based qHTS assay (AID 1963590)
Outline: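 HEK 293T CRE-bla, 2,000 cells/well, 18 h preincubation 37 C/5% CO2; cpds (DMSO) pinned, 3 h; LiveBLAzer B/G FRET substrate, 2 h RT.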

[15] = target: Beta-2 adrenergic receptor (Homo sapiens) (UniProt P07550); assay: Adrenergic beta2 receptor (ADRB2) small molecule antagonists, cell-based qHTS assay (AID 1963592); further: series mostly up to about 92 µM; nearly all actives have a fitted effect of over 50% in size
Sequence of Beta-2 adrenergic receptor (Homo sapiens) (P07550 whole entry, looked up): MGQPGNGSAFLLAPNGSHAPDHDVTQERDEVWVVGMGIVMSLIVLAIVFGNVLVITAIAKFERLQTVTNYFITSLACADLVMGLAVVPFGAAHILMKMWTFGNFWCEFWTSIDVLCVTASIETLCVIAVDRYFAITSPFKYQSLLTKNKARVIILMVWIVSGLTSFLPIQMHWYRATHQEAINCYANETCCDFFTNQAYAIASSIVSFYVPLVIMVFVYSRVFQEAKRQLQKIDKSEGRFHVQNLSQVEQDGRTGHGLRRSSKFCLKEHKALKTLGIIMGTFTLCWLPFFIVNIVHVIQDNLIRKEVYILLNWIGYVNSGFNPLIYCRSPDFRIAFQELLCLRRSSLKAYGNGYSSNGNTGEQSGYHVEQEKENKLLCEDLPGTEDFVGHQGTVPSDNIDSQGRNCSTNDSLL
Outline: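 Cells (CHO, stable ADRB2 overexpression) incubated 18-20hr at 37C; compounds added from DMSO; agonist mix (1nM isoproterenol, 100uM IBMX, 25uM Ro-20-1724) added; 0.5hr RT; d2-cAMP and anti-cAMP-cryptate added; 1hr RT; 665/615 nm read.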

[16] = target: D(2) dopamine receptor (Homo sapiens) (UniProt P14416); assay: Dopamine D2 receptor (DRD2) small molecule agonists, cell-based qHTS assay (AID 1963594); further: nearly all actives have a fitted effect of over 35% in size
Sequence of D(2) dopamine receptor (Homo sapiens) (P14416 whole entry, looked up): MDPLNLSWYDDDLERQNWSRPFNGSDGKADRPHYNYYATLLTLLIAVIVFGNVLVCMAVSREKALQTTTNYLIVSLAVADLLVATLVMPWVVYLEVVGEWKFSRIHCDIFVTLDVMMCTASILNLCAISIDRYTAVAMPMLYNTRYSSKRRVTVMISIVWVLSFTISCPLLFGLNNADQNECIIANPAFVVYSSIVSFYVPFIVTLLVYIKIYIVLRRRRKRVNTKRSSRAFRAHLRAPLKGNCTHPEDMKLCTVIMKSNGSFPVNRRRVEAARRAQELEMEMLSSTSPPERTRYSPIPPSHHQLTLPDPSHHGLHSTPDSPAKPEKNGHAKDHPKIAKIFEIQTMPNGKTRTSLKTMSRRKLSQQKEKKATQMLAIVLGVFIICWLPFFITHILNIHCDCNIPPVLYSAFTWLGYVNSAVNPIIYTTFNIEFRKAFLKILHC
Outline: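 HEK293 cells stably expressing DRD2 were cultured 24 h at 37 C, then given Ro20-1724 (0.1 mM final) and compounds for 10 min at room temperature. NKH477 (200nM) was then added for 30 min. cAMP was read by HTRF.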

[17] = target: D(2) dopamine receptor (Homo sapiens) (UniProt P14416); assay: Dopamine D2 receptor (DRD2) small molecule antagonists, cell-based qHTS assay (AID 1963595; active means well fitted inhibition curve with a large enough effect in the signal ratio in the repeat runs, with a control signal flat; the % refers to the signal ratio)
Outline: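 Stable D2 receptor HEK293 line, 24 h after seeding. Compound preincubated 10 min, then quinpirole (12 nM) with forskolin analogue NKH477 (200 nM), 30 min, room temperature. Detection by time-resolved FRET of cAMP.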

[18] = p53 small molecule agonists, cell-based qHTS assay (AID 1963582; active means well fitted activation curve with a large enough effect in the signal ratio in the repeat runs, not every such curve was filed as active; the % refers to the signal ratio)
Outline: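 Reporter line: p53RE-bla. Pre-incubation 5 h, 37 C, 5% CO2; compound (DMSO, pin tool) 16 h, 37 C; B/G FRET substrate 2 h RT; fluorescence intensity read.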

[19] = cAMP Responsive Elements (CRE) small molecule antagonists, cell-based qHTS assay (AID 1963591; active means well fitted inhibition curve with a large enough effect in the signal ratio in the repeat runs, not every such curve was filed as active; the % refers to the signal ratio)
Outline: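 Beta-lactamase reporter read by FRET substrate (LiveBLAzer B/G) after 2 h at room temperature. CRE-bla HEK293T cells had received compound plus 0.25 uM (final) NKH477 for 3 h at 37 °C.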

[20] = target: Beta-2 adrenergic receptor (Homo sapiens) (UniProt P07550); assay: Adrenergic beta2 receptor (ADRB2) small molecule agonists, cell-based qHTS assay (AID 1963593);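 further: CHO cells stably overexpressing human ADRB2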
Outline: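 CHO cells stably over-expressing ADRB2 were plated overnight at 37C, then dosed with compounds plus a stimulation mix containing 100uM IBMX and 25uM Ro-20-1724 for 0.5hr at room temperature. cAMP was measured by HTRF competition, 1hr.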

For `O=[N+]([O-])c1ccc2ncccc2c1`, the Potency [1] was “inactive”, the Potency [2] was “inactive” and the Potency [3] was “inactive”. For the same compound, the Potency [4] was “inactive”, the Potency [5] was “inactive” and the Potency [6] was “inactive”. The Potency [7] was “inactive”, the Potency [8] was “inactive” and the Potency [9] was “inactive”. The Potency [10] was “inactive”, the Potency [11] was “inactive” and the Potency [12] was “inactive”. The Potency [13] was “inactive”, the Potency [14] was “inactive” and the Potency [15] was “inactive”. The Potency [16] was “inactive” and the Potency [17] was “inactive”.

In the case of `CCC(C)Nc1ccc(NC(C)CC)cc1` (stereo unspecified), the Potency [1] is reported as 3.93 µM (active), the Potency [2] is reported as “inactive” and the Potency [3] is reported as “inactive”. For the same compound, the Potency [4] was “inactive”, the Potency [5] was “inactive” and the Potency [6] was “inactive”. For the same compound, the Potency [7] was 2.08 µM (active), the Potency [8] was 4.66 µM (active) and the Potency [9] was 10.4 µM (active). For the same compound, the Potency [18] was “inactive”, the Potency [10] was “inactive” and the Potency [12] was 9.6 µM (active). The Potency [13] was “inactive”.

In the case of `c1ccc2sc(SSc3nc4ccccc4s3)nc2c1`, the activity change, negative = cytotoxicity [1] is reported as 22.3% [at 19 µM], the activity change [2] is reported as -1.6% [at 11.8 µM, active compounds read high] and the activation [3] is reported as 4.25% [at 15.8 µM]. It also gave an activation [4] of 0.255% [at 11.8 µM], an activation [5] of 13.9% [at 13.5 µM] and an activation [6] of -0.548% [at 13.6 µM]. The activity change, negative = cytotoxicity [7] was -2.64% [at 13.5 µM], the activity change, negative = cytotoxicity [8] was 0.0229% [at 13.5 µM] and the activity change, negative = cytotoxicity [9] was -1.21% [at 13.5 µM]. It also gave an activation [18] of 0.366% [at 13.5 µM], an activity change, negative = inhibition [19] of 0.327% [at 18.9 µM] and an activity change, negative = inhibition [15] of 1.66% [at 19 µM]. For the same compound, the activation [20] was 0.998% [at 19 µM], the activation [16] was 10.5% [at 19 µM] and the activity change, negative = inhibition [17] was 5.58% [at 18.9 µM].

In the case of `CCCn1cc[n+](C)c1C`, the Potency [1] is reported as “inactive”, the Potency [2] is reported as “inactive” and the Potency [3] is reported as “inactive”. The Potency [4] was “inactive”, the Potency [5] was “inactive” and the Potency [6] was “inactive”. The Potency [7] was “inactive”, the Potency [8] was “inactive” and the Potency [9] was “inactive”. For the same compound, the Potency [10] was “inactive”, the Potency [11] was “inactive” and the Potency [12] was “inactive”. The Potency [13] was “inactive”, the Potency [14] was “inactive” and the Potency [19] was “inactive”. The Potency [15] was “inactive”, the Potency [20] was “inactive” and the Potency [16] was “inactive”. The Potency [17] was “inactive”.

With `C/C(=C(/OCCOc1ccc(Cl)cc1)c1ccc(Cl)cc1Cl)n1ccnc1` the Potency [1] was 13.3 µM (active), the Potency [2] was “inactive” and the Potency [3] was “inactive”. The Potency [4] was “inactive”, the Potency [5] was “inactive” and the Potency [6] was “inactive”. The Potency [7] was “inactive”, the Potency [8] was “inactive” and the Potency [9] was “inactive”. The Potency [18] was “inactive”, the Potency [11] was “inactive” and the Potency [13] was “inactive”. The Potency [14] was “inactive”, the Potency [19] was “inactive” and the Potency [15] was “inactive”. For the same compound, the Potency [20] was “inactive”, the Potency [16] was “inactive” and the Potency [17] was “inactive”.

With `[O-][N+](=Nc1ccccc1)c1ccccc1` the Potency [1] was “inactive”, the Potency [2] was “inactive” and the Potency [3] was “inactive”. The Potency [4] was “inactive”, the Potency [5] was “inactive” and the Potency [6] was “inactive”. For the same compound, the Potency [7] was “inactive”, the Potency [8] was “inactive” and the Potency [9] was “inactive”. For the same compound, the Potency [18] was “inactive”, the Potency [11] was “inactive” and the Potency [12] was “inactive”. For the same compound, the Potency [13] was “inactive”, the Potency [14] was “inactive” and the Potency [19] was “inactive”. For the same compound, the Potency [15] was “inactive”, the Potency [20] was “inactive” and the Potency [16] was “inactive”. The Potency [17] was “inactive”.
